Assay results from PubChem BioAssay AID1347076 (National Center for Advancing Translational Sciences (NCATS), 2019).
Among all 400,000 compounds or so, about 13,000 (3.2%) were called active. A call without a number means that no potency is given here. Another 18% or so got no clear call; they are omitted. The call rests on the fitted dose curve; in most records, active means well fitted cell-killing curve with a large enough effect; inconclusive means small, poorly fitted or top-dose-only effect, or effect the other way; inactive means flat fitted curve, though single readings scatter. For the sample, actives were picked, then their nearest neighbours and some compounds at random.

Assay: qHTS assay for MDR1-selective chemotherapeutics: Primary screen using the drug-selected MDR subline cells KB-V1; further: nearly all actives have a fitted effect of over 60% in size
Conditions: KB-V1 MDR cells viability, CellTiter-Glo, 72 h; series mostly up to 46.1 µM
Text: A prime difficulty in effectively treating cancer is the development of cellular resistance to multiple structurally unrelated anticancer drugs, a phenomenon known as multidrug resistance (MDR). […] Numerous strategies to overcome P-gp-mediated MDR have been explored, including the design of drugs that evade recognition and efflux, and development of inhibitors to block efflux and restore drug accumulation. […] An alternative approach is to exploit resistance by identifying drugs that target MDR cells over the non-resistant parental cells from which they were selected. […] The development of MDR1-selective agents represents a new strategy for resolving multidrug resistance, as it remains a long-standing clinical challenge for cancer chemotherapy.
Our goal is to identify compounds that selectively kill P-gp-expressing MDR cells. We will identify MDR1-selective compounds by comparing toxicity of compounds in the screening library against parental, drug-naive (KB-3-1) adenocarcinoma cells as well as their drug-selected MDR sub-line (KB-V1). The differential toxicity of compounds against these two cell lines will be used to identify MDR1-selective compounds, whose cytotoxicity is potentiated, rather than diminished, by P-gp expression. This assay will be utilized to conduct a quantitative high-throughput screen (qHTS) in collaboration with the NIH Chemical Genomics Center to identify selective agents, and probe hits arising from the screen will be validated using secondary assays and characterized through a well-established follow-up research program. This screen was run against the entire NCGC library collection of about 400,000 compounds.
NIH Molecular Libraries Probe Production Network [MLPCN]
NIH Chemical Genomics Center [NCGC]
PI: Michael Gottesman, National Cancer Institute, NIH
Briefly, 5 microL of media containing either KB-V1 cells (columns 1-2, 4-48) are dispensed into Greiner white, treated solid-bottom 1536-well assay plates (media-only control is added to column 3). Compounds are then transferred via Kalypsys pin tool equipped with 1536-pin array (10 nL slotted pins, V&P Scientific, San Diego, CA). Following addition of compound, the plates are incubated at 37 degrees C for 72 hours. CellTiter-Glo (2.5 µL/well) is then added, and the plates are read in a ViewLux reader (Perkin-Elmer, clear luminescence filter, 1 second exposure, 1x binning) following a 10 minute incubation. All cells are dispensed in DMEM phenol-red free media containing 10% FBS.
Library plates were screened starting from the lowest and proceeding to the highest concentration. Vehicle-only plates, with DMSO being pin-transferred to columns 5-48, will be inserted uniformly at the beginning and the end of each library in order to monitor and record any shifts in the background, which can be affected by reagent dispensers or loss in enzyme activity over time. Screening data will be corrected, normalized, and concentration-effect relationships will be derived by using publicly-available NCGC, NCATS curve fitting algorithms (http://ncgc.nih.gov/pub/openhts).
Potency means the concentration at half of the fitted maximal effect.

Row | SMILES | Potency
1 | COc1cc(-n2c(=S)[nH]c3ccc(C)cc3c2=O)c(Cl)cc1Cl | 9.2 µM (active)
2 | C[C@]12CC[C@H](O)C[C@H]1CC[C@@H]1C2CC[C@]2(C)[C@@H](C3=CC(=O)OC3)[C@@H](O)C[C@]12O (stereo partly specified) | 6.51 µM (active)
3 | CC(C)(C)c1ccc(CN2C(=O)CN=C(c3ccccc3)c3ccccc32)cc1 | 16.4 µM (active)
4 | CC(C)c1ccc(OCC(=O)N2CCCN(C)CC2)cc1 | inactive
5 | Cc1ccccc1NC(=O)COC(=O)c1cc(C)n(C2CC2)c1C | 13 µM (active)
6 | O=C(NCC1=C(c2ccc3ccccc3c2)C[C@@H]2CC[C@H]1N2Cc1ccco1)c1cccs1 | inactive
7 | CC(=O)C1(O)CCC2C3CCC4=C(Cl)C(=O)CCC4(C)C3CCC21C (stereo unspecified) | inactive
8 | CCn1cc(CN2CCCC(C(=O)c3cccc(C(F)(F)F)c3)C2)cn1 (stereo unspecified) | inactive
9 | O=C(N/N=C/c1c(O)n(Cc2ccccc2)c(=O)[nH]c1=O)c1ccccc1 | inactive
10 | COc1cc(C(=O)N2Cc3ccc(Br)cc3-n3nncc3C2)cc(OC)c1OC | inactive
11 | C[C@H]1CN([C@@H](C)CO)C(=O)CCCn2nncc2CO[C@H]1CN(C)C(=O)Oc1ccccc1 | inactive
12 | CCCCn1c(O)c(C(CC)=NCc2ccco2)c(=O)[nH]c1=O | 20.6 µM (active)
13 | Cc1cc(-c2ccc(N)c(C)c2)ccc1N | inactive
14 | Cc1ccc(-c2cc(C(=O)N3CCC4(CC3)OCCO4)no2)cc1 | inactive
15 | O=c1c2ccccc2nc(CBr)n1-c1ccc(Cl)cc1 | inactive
16 | CCOC(=O)CC(SP1(=S)OCC2(CCCCO2)C(C2CCCCO2)O1)C(=O)OCC (stereo unspecified) | inactive
17 | CC1CCC(N(C)C2CCN(C)CC2)CC1 (stereo unspecified) | inactive
18 | CCCOC(=O)C1C2c3ccccc3C(c3ccccc32)C1C(=O)O (stereo unspecified) | inactive
19 | CCCCCCN=C(CC)c1c(O)n(CCCC)c(=O)[nH]c1=O | 5.17 µM (active)
20 | c1cc2c(c(NC3=NCCCS3)c1)CCCC2 | inactive
21 | Cc1cc(C(=O)OCC(=O)Nc2c(F)cccc2F)c(C)n1C1CC1 | inactive

Row | SMILES | Potency
22 | N#Cc1ccc(Cn2cc(C(=O)c3ccco3)c3ccccc32)cc1 | 18.4 µM (active)
23 | CCC(C)n1c(O)c(/C=N/Nc2nc3c(c(=O)n(C)c(=O)n3C)n2C)c(=O)[nH]c1=S (stereo unspecified) | inactive
24 | COc1ccc(NC(=O)N2Cc3ccccc3-n3nncc3C2)cc1 | inactive
25 | CCc1ccc(OCC(=O)N2CCN(CC(=O)Nc3ccccc3Cl)CC2)cc1 | inactive
26 | C[N+]12CN3CN(CN(C3)C1)C2 | inactive
27 | O=C1NC(=O)C(CCOc2ccccc2)(CCc2ccccc2)C(=O)N1 | inactive
28 | Cc1ccc(N2C(=O)NC(=O)C(CCc3ccncc3)(Cc3cccc(Cl)c3Cl)C2=O)cc1 (stereo unspecified) | inactive
29 | CCCCC(=O)N/N=C/c1c(O)n(CCC2=CCCCC2)c(=O)[nH]c1=O | inactive
30 | O=C1NC(=O)C(CCc2ccccn2)(Cc2cccc(Cl)c2Cl)C(=O)N1c1ccc(Br)cc1 (stereo unspecified) | 7.31 µM (active)
31 | COC(=O)CN(CCCl)P1(=O)OCCCN1CCCl (stereo unspecified) | inactive
32 | c1ccc(C(CN2CCCCC2)c2ccccc2)cc1 | inactive
33 | Cc1cccc(OP(=O)(Oc2cccc(C)c2)OC(c2ccccc2)C(F)(F)F)c1 (stereo unspecified) | inactive
34 | CC(CC(C#N)(c1ccccc1)c1ccccc1)N1CCCCC1 (stereo unspecified) | inactive
35 | S=C(NCCc1ccccc1)N1Cc2cc(N3CCOCC3)ccc2-n2nncc2C1 | inactive
36 | CCC(=NCc1ccco1)c1c(O)n(Cc2ccccc2)c(=O)[nH]c1=O | 3.66 µM (active)
37 | O=C1CC(=O)N(Cc2ccccc2)C(=O)N1CCCCCCN1C(=O)CC(=O)N(Cc2ccccc2)C1=O | inactive
38 | O=C(CCC(=O)N1C[C@H]2C[C@@H](C1)c1cccc(=O)n1C2)NCc1ccccc1C(F)(F)F | inactive
39 | Cc1ccc(Cn2nnnc2CN2CCC(n3nnc4ccccc43)CC2)cc1 | 5.8 µM (active)
40 | O=C1NCN(c2ccccc2)C12CCN(C(c1cccs1)c1nnnn1C1CCCCC1)CC2 (stereo unspecified) | inactive
41 | COc1ccc2c(c1)NP(=S)(c1ccccc1)N2 (stereo unspecified) | inactive
42 | CCOC(=O)c1c(-c2ccccc2)oc2ccc(OC(=O)N(C)C)cc12 | 16.4 µM (active)

Row | SMILES | Potency
43 | COC1=C[C@@H]2[C@@H]3Cc4ccc(OC)c(O)c4[C@]2(CCN3C)CC1=O | inactive
44 | NC(=O)Cn1cc(C(=O)c2ccccc2F)c2ccccc21 | inactive
45 | O=C(c1cc2nc(-c3ccccc3)cc(-c3ccccc3)n2n1)N1CCC2(CC1)OCCO2 | 25.9 µM (active)
46 | CC(=O)NCC1=C(c2ccc3ccccc3c2)C[C@@H]2CC[C@H]1N2Cc1ccco1 | inactive
47 | c1ccc(N2Cc3ccccc3-n3nncc3C2)nc1 | inactive
48 | CC(=NCC1CCCO1)c1c(O)n(-c2ccccc2)c(=O)[nH]c1=O (stereo unspecified) | inactive
49 | CCC(=NCCCO)c1c(O)n(-c2ccc(OC)cc2)c(=O)[nH]c1=O | inactive
50 | O=c1[nH]c2ccccc2n1C1CCN(C(c2ccccc2)c2nnnn2Cc2ccccc2)CC1 (stereo unspecified) | 18.4 µM (active)
51 | CC(C)(C)c1ccc(OC(=O)N2CCCCC2)cc1 | inactive
52 | N[C@@H](Cc1c[nH]c2ccccc12)c1nnc(SCc2c(F)cccc2Cl)o1 | 18.4 µM (active)
53 | c1cc2c(cc1C1OCC3C(c4ccc5c(c4)OCO5)OCC13)OCO2 (stereo unspecified) | inactive
54 | N#Cc1c(Cl)c(Cl)c(Cl)c(C#N)c1Cl | inactive
55 | O=C(Nc1cccc2ccccc12)N1CCC2(CC1)OCCO2 | inactive
56 | CCN1C(=O)NC(=O)C2(CCCC2)C1=O | inactive
57 | O=c1[nH]c2ccccc2n1C1CCN(C(c2ccnc3ccccc23)c2nnnn2Cc2ccccc2)CC1 (stereo unspecified) | inactive
58 | Cn1cc(C(=O)OCC(=O)N2CCCC2)c2ccccc21 | 23.1 µM (active)
59 | CC1CC=CCC12C(=O)NC(=S)NC2=O (stereo unspecified) | inactive
60 | CC(=O)Nc1ccccc1C(=O)OCC(=O)c1cccc2ccccc12 | inactive
61 | Cc1cccc(NC(=O)OC2CN3CCC2CC3)c1 (stereo unspecified) | inactive
62 | CN(C)CCCN=Cc1c(O)n(Cc2ccco2)c(=O)[nH]c1=O | inactive
63 | CCC(C)(O)C(=O)OC1C(=O)OC2CC3C(C)=CC(=O)C(O)C3(C)C3C4(O)OCC23C1C(C)C4O (stereo unspecified) | 11.6 µM (active)

Row | SMILES | Potency
64 | CC/C(=N\NC(=O)c1ccccc1O)c1c(O)n(Cc2ccccc2)c(=O)[nH]c1=O | inactive
65 | O=C(c1ccccc1[N+](=O)[O-])N1CCC2(CC1)OCCO2 | inactive
66 | OCC#CC[N+]1(CC#Cc2ccccc2)CCCC1 | inactive
67 | Cc1nn(-c2ccccc2)c(C)c1NC(=O)COC(=O)Cc1ccccc1 | inactive
68 | CSCCC(c1nnnn1C(C)(C)C)N1CCC(n2c(=O)[nH]c3ccccc32)CC1 (stereo unspecified) | inactive
69 | O=C1C2CCN(CC2)C1(CO)CO | inactive
70 | Oc1ccc2c3c1OC1[C@H](O)CC[C@@]4(O)[C@@H](C2)N(CC2CC2)CC[C@]314 (stereo partly specified) | inactive
71 | CC(C)Nc1nc(Cl)nc(NC(C)C)n1 | inactive
72 | CC1([N+](=O)[O-])COP(=O)(Nc2ccc(F)cc2)OC1 (stereo unspecified) | inactive
73 | C[C@]12CCC3C(CC[C@H]4[C@H](O)[C@H](O)CC[C@]34C)C1CCC2=O (stereo partly specified) | inactive
74 | O=P(OC1=CCCCC1)(c1ccccc1)c1ccccc1 | inactive
75 | CC(=O)OC1C2(CC3N4C(=O)C5(CO)SSC4(CC31O)C(=O)N5C)OC(C)C(C)(C)C2=O (stereo unspecified) | 2.31 µM (active)
76 | CN(C)C(=O)Oc1ccc2c(c1)O/C(=C\c1ccccc1)C2=O | inactive
77 | CC1C2Cn3c(nc4ccccc43)C1N(C)O2 (stereo unspecified) | inactive
78 | Cc1ccc(OC(=O)N(C)C[C@@H]2OCc3cnnn3CCCC(=O)N([C@H](C)CO)C[C@@H]2C)cc1 | inactive
79 | COc1cccc(C(=O)N2C[C@H]3C[C@@H](C2)c2cccc(=O)n2C3)c1 | inactive
80 | C[C@]12CCC3C(CC[C@H]4C[C@@H](O)CC[C@]34C)C1C[C@@H](O)[C@H]2O (stereo partly specified) | inactive
81 | O=c1c2ccccc2[nH]c(=S)n1-c1cccc(Cl)c1 | inactive
